Consider 12 molecules from PubChem BioAssay (NCATS).

Inconclusive results are not listed. Where a call stands in place of a potency, no number is given. Calls of active or inactive are those of the source. Calls follow the shape of the dose curve; as a rule, active = well fitted inhibition curve with a large enough effect; inconclusive = small, poorly fitted or top-dose-only effect; inactive = no such curve, though single readings can be large or run the other way.

This assay deals with Retinaldehyde dehydrogenase 3 (Homo sapiens) (UniProt P47895). Briefly: qHTS for Inhibitors of the Aldehyde Dehydrogenase Family (ALDH1A3) Primary screen (AID 2061315). The following applies: ALDH inhibition qHTS; series mostly up to 56 µM. Background: In qHTS, concentration-response curves come from the screen itself.
For the molecule `C[C@H]1/C=C/C=C/C=C/C=C/C=C/[C@@H](O)[C@H](C(=O)O)[C@H](O)C[C@H](O)CCC[C@H](O)C[C@H](O)C[C@H](O)[C@@H](C)C(=O)O[C@@H]1C`, the Potency result is “inactive”.
On to `CC(=O)OC[C@H]1O[C@H](O[C@]2(CO)O[C@H](CO)[C@@H](OC(=O)/C=C/c3ccccc3)[C@@H]2O)[C@H](O)[C@@H](O)[C@@H]1O`, for which the Potency result is “inactive”.
Regarding `NC1CCC(Nc2cc(-c3cccc(NCc4cccc(F)c4)n3)c(Cl)cn2)CC1` (configuration not stated), the Potency result was “inactive”.
With `CC(C)(C)c1ccc(C(=O)Nc2cn3cc(-n4ccnc4)ccc3n2)cc1`, the Potency result was “inactive”.
Take `C=C1C(OC(C)=O)[C@@]23CCC4[C@](C)(C(=O)O)CCC[C@@]4(C)[C@]2(O)CC[C@H]1C3` (some centres not stated): the Potency entry was “inactive”.
Take `CC(=O)N[C@H](Cc1c[nH]c2ccccc12)C(=O)OCc1cc(C(F)(F)F)cc(C(F)(F)F)c1`: the Potency entry is “inactive”.
Regarding `CN(CC1(C)CCCO1)S(=O)(=O)c1ccc(Cl)c(S(N)(=O)=O)c1` (configuration not stated), the Potency result was “inactive”.
For `CC12CC34C=CC(=O)C(C)(CCC(=O)O)C3C(CC1C4)O2` (configuration not stated) the value was “inactive”; for `C=C1C(OC(C)=O)CCC2(C)CCC(C(C)(C)O)CC12` (configuration not stated), “inactive”; for `COc1cc(C(C)=O)ccc1O[C@@H]1O[C@H](CO[C@@H]2OC[C@@H](O)[C@H](O)[C@H]2O)[C@@H](O)[C@H](O)[C@H]1O`, “inactive”.
For `Nc1nc(Nc2ccc3c(c2)CCC(N2CCCC2)CC3)nn1-c1cc2c(nn1)-c1ccccc1CCC2` (configuration not stated) the value was “inactive”; for `CC(C)(O[C@@H]1O[C@H](CO)[C@@H](O)[C@H](O)[C@H]1O)C(OC(=O)/C=C\c1ccc(O)cc1)C(=O)OCc1ccc(O[C@@H]2O[C@H](CO)[C@@H](O)[C@H](O)[C@H]2O)cc1` (some centres not stated), “inactive”.
